From PubChem BioAssay (NCATS) come the findings set out here.

Inconclusive results are not listed. The source made the active and inactive calls. Calls follow the shape of the dose curve; as a rule, active = well fitted inhibition curve with a large enough effect; inconclusive = small, poorly fitted or top-dose-only effect; inactive = flat fitted curve, though single readings scatter.

Assay in all cases: qHTS profiling for inhibitors of Plasmodium falciparum proliferation (AID 504749); also: nearly all actives have a fitted effect of over 60% in size
Common to all, as to settings: P. falciparum in erythrocytes, SYBR Green DNA, 72 h; series mostly up to 28.7 µM
(Quantitative high-throughput screening tests each substance at several concentrations.)

Experiment [1] deals with CP237. A digest of the protocol: (§1)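 Parasite proliferation within erythrocytes, 72 h exposure. Endpoint: SYBR Green I fluorescence after overnight lysis at room temperature. Controls: 0.29 uM artemisinin, DMSO.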
For experiment [2], the system named is CP238. Put shortly:
as §1

Experiment [3] has as its system CP247. A digest of the protocol:
as §1

The subject of experiment [4] is CP250. Put shortly:
as §1

Experiment [5] deals with CP252. A digest of the protocol:
as §1

For experiment [6], the system named is CP256. Put shortly:
as §1

Experiment [7] deals with CP260. A digest of the protocol:
as §1

Experiment [8] has as its system CP262. Put shortly:
as §1

The test system of experiment [9] is CP265. Put shortly: as §1
Experiment [10] concerns CP266. Put shortly:
as §1
Potency is read from the fitted curve at half-maximal effect.

With `CCO/C([O-])=N/c1c[n+](N2CCOCC2)no1`, the Potency entry in experiment [1], in experiment [2], in experiment [3], in experiment [4], in [5] and in experiment [6] was “inactive” throughout. For the same compound, the Potency result in experiment [7], in experiment [8], in [9] and in experiment [10] was “inactive” throughout.
Turning to `FC(F)(F)c1ccccc1-n1ccnc1`, the Potency result in experiment [1], in experiment [2], in experiment [3], in experiment [4], in [5] and in experiment [6] was “inactive” each time. Besides, the Potency entry in [7], in experiment [8], in experiment [9] and in experiment [10] was “inactive” each time.
For the compound `Nc1nc(N)c2nc(-c3ccccc3)c(N)nc2n1`, the Potency result in [1], in experiment [2], in experiment [3], in [4], in experiment [5] and in [6] was “inactive” throughout. Also, the Potency entry in experiment [7], in experiment [8], in experiment [9] and in experiment [10] was “inactive” each time.
For the compound `O=C(CCCN1CCC(O)(c2cccc(C(F)(F)F)c2)CC1)c1ccc(F)cc1`, the Potency was 7.94 µM (active) in [1]; 12.6 µM (active) in experiment [2]; 7.08 µM (active) in [3]; 10 µM (active) in experiment [4]; 11.2 µM (active) in experiment [7]; 10.7 µM (active) in [8]. In addition, in [9], the Potency is 10 µM (active).
Turning to `Brc1c(NC2=NCCN2)ccc2nccnc12`, the Potency result in experiment [1], in experiment [2], in experiment [3], in experiment [4], in experiment [5] and in experiment [6] was “inactive” each time. For the same compound, the Potency result in [8] and in experiment [10] was “inactive” in each case.
As for `CCn1cc(C(=O)O)c(=O)c2cc3c(cc21)OCO3`, the Potency entry in [1], in [2], in experiment [3], in experiment [4], in experiment [5] and in [6] was “inactive” throughout. The Potency result in [8], in experiment [9] and in [10] was “inactive” each time.
Take `CC(C(=O)O)c1ccc(CC2CCCC2=O)cc1` (stereo unspecified): the Potency entry in [1], in experiment [2], in [3], in experiment [4], in experiment [5] and in [6] was “inactive” each time. For the same compound, the Potency entry in [7], in experiment [8], in experiment [9] and in experiment [10] was “inactive” throughout.
Turning to `Cc1ccc(S(=O)(=O)NC(=O)NN2CCCCCC2)cc1`, the Potency entry in experiment [1], in experiment [2], in experiment [3], in [4], in experiment [5] and in [6] was “inactive” each time. Further, the Potency result in experiment [7], in experiment [9] and in experiment [10] was “inactive” throughout.
With `CC(=O)Oc1cc(C(C)C)c(OCCN(C)C)cc1C`, the Potency result in experiment [1], in experiment [2], in experiment [3], in [4], in experiment [5] and in experiment [6] was “inactive” each time. The Potency result in experiment [7], in experiment [8], in [9] and in experiment [10] was “inactive” each time.
For `O=C(CCNNC(=O)c1ccncc1)NCc1ccccc1`, the Potency entry in [1], in experiment [2], in [3], in experiment [4], in [5] and in [6] was “inactive” throughout. Besides, the Potency result in [7], in [8], in experiment [9] and in [10] was “inactive” throughout.
Turning to `NC(=O)c1cn(Cc2c(F)cccc2F)nn1`, the Potency result in [1], in experiment [2], in experiment [3], in [4], in experiment [5] and in experiment [6] was “inactive” throughout. In addition, the Potency entry in experiment [7], in [8], in experiment [9] and in [10] was “inactive” throughout.
Regarding `O=C(O)CN(CCOCCOCCN(CC(=O)O)CC(=O)O)CC(=O)O`, the Potency entry in experiment [1], in experiment [2], in experiment [3], in [4], in experiment [5] and in experiment [6] was “inactive” in each case. For the same compound, the Potency result in experiment [7], in experiment [8], in experiment [9] and in [10] was “inactive” each time.
Regarding `CCOC(=O)C1=C(C)NC(C)=C(C(=O)OC)C1c1cccc([N+](=O)[O-])c1` (stereo unspecified), the Potency was 12.6 µM (active) in experiment [1], 10 µM (active) in experiment [2] and 11.2 µM (active) in experiment [5]. Moreover, the Potency result in experiment [10] is “inactive”.
Consider `CC(C)(C)c1ccc(C(=O)CCCN2CCC(OC(c3ccccc3)c3ccccc3)CC2)cc1`, for which the Potency in experiment [1] is 11.2 µM (active); in experiment [2], 11.2 µM (active); in experiment [5] it was 10 µM (active); in experiment [7], 10 µM (active).
Take `CN(C)CC[C@@H](c1ccc(Br)cc1)c1ccccn1`: the Potency result in experiment [4], in experiment [7], in experiment [8] and in [10] was “inactive” throughout.
`CC(=O)[C@]1(O)Cc2c(O)c3c(c(O)c2[C@@H](O[C@H]2C[C@H](N)[C@H](O)[C@H](C)O2)C1)C(=O)c1ccccc1C3=O`: the Potency is 3.55 µM (active) in experiment [1]; 7.08 µM (active) in experiment [2]; 6.31 µM (active) in experiment [4]; 7.94 µM (active) in experiment [5]; 10 µM (active) in [6]; 2 µM (active) in [7]. Also, the Potency in [8] is 12 µM (active); in [10], 8.49 µM (active).
Take `COc1ccc(CCN(C)CCCC(C#N)(c2cc(OC)c(OC)c(OC)c2)C(C)C)cc1OC` (stereo unspecified): the Potency result in experiment [4], in experiment [9] and in experiment [10] was “inactive” each time.
Turning to `NC(N)=N/N=C/c1c(Cl)cccc1Cl`, the Potency in experiment [8] is 13.5 µM (active).
For the compound `C=CCc1ccccc1OCC(O)CNC(C)C` (stereo unspecified), the figures for the Potency in experiment [1] and in experiment [2] were 5.01 µM (active) and 11.2 µM (active), respectively. Besides, the Potency result in experiment [4], in experiment [8] and in [10] was “inactive” each time.
Regarding `CCCC(C(=O)OCCN(CC)CC)(c1ccccc1)c1ccccc1`, the Potency in [1] was 10 µM (active); in experiment [3], 8.91 µM (active); in experiment [9] it was 10 µM (active).
For the compound `CCN(CC)CCOCCOC(=O)C1(c2ccccc2)CCCC1`, the Potency in experiment [1] is 2.51 µM (active); in experiment [6], 11.2 µM (active); in experiment [7], 11.2 µM (active); in experiment [9], 3.98 µM (active). The Potency entry in [5], in experiment [8] and in experiment [10] was “inactive” in each case.
`CCN(CC)CC(=O)Nc1c(C)cccc1C`: the Potency result in experiment [2], in experiment [3], in experiment [4], in experiment [5], in [6] and in experiment [7] was “inactive” each time. The Potency result in experiment [8], in experiment [9] and in experiment [10] was “inactive” each time.
`C[n+]1cc2c3c(ccc2c2ccc4cc5c(cc4c21)OCO5)OCO3`: the Potency entry in experiment [1], in experiment [2], in [4] and in experiment [10] was “inactive” each time.
`CCCN1C[C@H](CSC)C[C@@H]2c3cccc4[nH]cc(c34)C[C@H]21`: the Potency entry in experiment [4], in experiment [8] and in experiment [10] was “inactive” each time. In addition, the Potency in [6] is 8.91 µM (active).
With `COc1cc(C(=O)OCCCN2CCCN(CCCOC(=O)c3cc(OC)c(OC)c(OC)c3)CC2)cc(OC)c1OC`, the Potency in experiment [1] is 6.31 µM (active); in experiment [3], 7.94 µM (active); in experiment [4] it was 10 µM (active); in experiment [7], 10 µM (active); in experiment [9] it was 11.2 µM (active).
Regarding `Cc1nc2ccccn2c(=O)c1CCN1CCC(C(=O)c2ccc(F)cc2)CC1`, the Potency result in experiment [2], in experiment [4], in [5], in experiment [6], in experiment [7] and in experiment [8] was “inactive” in each case. Moreover, the Potency entry in experiment [9] and in experiment [10] was “inactive” throughout.
Turning to `CNCCC(Oc1ccccc1OC)c1ccccc1` (stereo unspecified), the Potency entry in [1], in experiment [4], in [8] and in experiment [10] was “inactive” throughout.
`CC1=NS(=O)(=O)c2cc(Cl)ccc2N1`: the Potency result in experiment [1], in experiment [7], in [8], in experiment [9] and in [10] was “inactive” throughout.
As to `CN(C(=O)CCCOc1ccc2[nH]c(=O)ccc2c1)C1CCCCC1`, the Potency entry in experiment [1], in [2], in experiment [4], in [5], in [6] and in [7] was “inactive” each time. Moreover, the Potency entry in experiment [8] and in [9] was “inactive” in each case.
Turning to `CCc1cccc(N(C)C(N)=Nc2cccc3ccccc23)c1`, in [8], the Potency entry was “inactive”.
As for `COC(=O)[C@@H](N)Cc1ccc(O)c(O)c1`, the Potency entry in experiment [2], in experiment [5], in experiment [6], in experiment [7], in experiment [9] and in experiment [10] was “inactive” throughout.
